The assay has as its target Interleukin-8 (IL8, CXCL8), C-terminal His-tagged (Homo sapiens, UniProt P10145 SEQ:1-72). As to the kind of experiment: competition; competition TR-FRET. The settings on record: tags: C-terminal 6xHis (Sino Biological); ssRNA; 2'-F G, 2'-OMe A/C/U, 5' C6NH2, 3' idT. On the procedure:
Activity of each of these variants were tested using a time resolved competition TR-FRET assay in which the labeled parent Aptamer 3 was competed with increasing concentrations of unlabeled variants for binding to IL8 (FIG. 14). Briefly, 2-fold dilutions of thermally equilibrated aptamers were made in TR-FRET Buffer (50 mM MOPS, pH 7.4, 125 mM NaCl, 5 mM KCl, 50 μM CHAPS, 0.1 mg/mL BSA, 1 mM CaCl₂, and 1 mM MgCl₂). 5 μL of aptamer or control solution was added to 5 μl mix of 10 nM C-terminal His-tagged-IL8, 60 nM ALEXA FLUOR® 647-labeled Aptamer, and 5 nM anti-His-Eu (Perkin Elmer) in a black wall low volume 384 well plate (Greiner). For control, 5 μl of 1000-fold excess of unlabeled parent aptamer or 5 μl TR-FRET buffer alone was added to the mix of ALEXA FLUOR® 647-labeled aptamer, His-IL8, and anti-His-Eu. The plate was covered with a plate seal and subsequently incubated in the dark for 1 hour at room temperature. The plate was read on a Biotek CYTATION™ 5 plate reader. […]
To better understand the sequence requirements and confirm the stem structures of members of the Aptamer 8 family as determined from sequence covariation analysis from both the primary and secondary (degenerate) selections, a series of variants which included mutations and deletions to the predicted stems (Tables 45 and 46) were synthesized and screened. […]
(In general: TR-FRET usually uses a lanthanide donor and a delayed reading to cut background.)
CGGCGGGAAAUGUGAGAUGGGUUGCCG displayed a binding signal of around 2.5 fold worse than Aptamer 8.

For CGGUGGGAAAUGUGAGAUGGGUUACCG, the binding signal is around 2.5 fold worse than Aptamer 8.

The values above are taken from US20210230599, “STEM-LOOP COMPOSITIONS AND METHODS FOR INHIBITING INTERLEUKIN-8” (VITRISA THERAPEUTICS, INC., published 2021).
